Data on 44 compounds can be found in paper PMC4336329 (PLoS ONE, 2015).

Out of some 310,000 compounds screened, about 14,000 (4.5%) showed an effect of 50% or more. The effect is printed as a negative number. For the sample, strong results were picked, then their nearest neighbours and some compounds at random.
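Note: peak tail current of the secondary pulse compared with the same well before compound.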

The target in the experiment is human ether-à-go-go-related gene (hERG) potassium channel (human, UniProt Q12809). Nature of the experiment: primary screen, population patch clamp on CHO cells stably expressing hERG; higher = less effect of the substance.
Chain of human ether-à-go-go-related gene (hERG) potassium channel (Q12809 whole entry, looked up): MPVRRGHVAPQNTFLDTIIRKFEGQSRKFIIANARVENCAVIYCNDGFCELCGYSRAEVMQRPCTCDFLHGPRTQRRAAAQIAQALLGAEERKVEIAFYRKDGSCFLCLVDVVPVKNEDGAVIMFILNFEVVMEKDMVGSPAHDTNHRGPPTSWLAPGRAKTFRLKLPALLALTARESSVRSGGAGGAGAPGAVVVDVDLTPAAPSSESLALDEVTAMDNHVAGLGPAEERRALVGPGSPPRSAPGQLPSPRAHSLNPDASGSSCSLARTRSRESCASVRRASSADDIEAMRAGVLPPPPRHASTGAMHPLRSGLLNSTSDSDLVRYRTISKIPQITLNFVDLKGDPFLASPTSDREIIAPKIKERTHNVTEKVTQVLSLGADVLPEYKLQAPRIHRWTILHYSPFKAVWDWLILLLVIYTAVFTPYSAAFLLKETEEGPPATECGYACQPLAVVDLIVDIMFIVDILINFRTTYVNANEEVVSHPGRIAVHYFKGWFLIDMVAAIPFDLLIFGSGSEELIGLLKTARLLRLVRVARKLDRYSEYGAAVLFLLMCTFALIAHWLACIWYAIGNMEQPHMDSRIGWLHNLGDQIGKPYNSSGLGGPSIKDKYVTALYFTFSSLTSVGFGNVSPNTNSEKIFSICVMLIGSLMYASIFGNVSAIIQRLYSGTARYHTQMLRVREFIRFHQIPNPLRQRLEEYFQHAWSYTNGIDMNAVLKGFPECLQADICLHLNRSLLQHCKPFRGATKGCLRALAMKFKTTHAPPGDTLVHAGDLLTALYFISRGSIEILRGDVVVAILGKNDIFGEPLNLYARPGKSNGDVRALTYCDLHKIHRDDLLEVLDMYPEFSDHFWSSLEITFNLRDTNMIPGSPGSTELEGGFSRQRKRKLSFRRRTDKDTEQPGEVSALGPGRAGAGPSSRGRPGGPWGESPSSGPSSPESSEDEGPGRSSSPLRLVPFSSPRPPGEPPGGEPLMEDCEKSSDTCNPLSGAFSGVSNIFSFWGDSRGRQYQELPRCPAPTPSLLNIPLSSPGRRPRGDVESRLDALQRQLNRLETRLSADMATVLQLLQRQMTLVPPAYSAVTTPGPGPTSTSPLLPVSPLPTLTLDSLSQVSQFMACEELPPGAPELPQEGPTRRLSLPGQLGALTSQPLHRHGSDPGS
As to `N#Cc1c(SCC(=O)Nc2nc3ccc(Br)cc3s2)sc2c(O)cc(=O)[nH]c12`, the “hERG current change (%, negative = inhibition) at 10uM” value is given as 9.27%.

Regarding `COc1ccc(NC(=O)CCC(=O)c2ccc(C(C)C)cc2)cc1`, the “hERG current change (%, negative = inhibition) at 10uM” value came to 27.7%.

As to `CN1CCN(CCCC(=O)c2ccc(F)cc2)CC1.Cl`, the “hERG current change (%, negative = inhibition) at 10uM” value is on record as -14.5%.

Consider `O=C(/C=C/c1ccccc1)OCc1cnc(Cl)s1`, for which the “hERG current change (%, negative = inhibition) at 10uM” value is -6.4%.

With `Cc1ccc(S(=O)(=O)N(CC(=O)NCc2ccncc2)Cc2ccc(F)cc2)cc1`, the “hERG current change (%, negative = inhibition) at 10uM” value was -79.2%.

Regarding `CSc1ccccc1NC(=O)CN1CCCCC1`, the “hERG current change (%, negative = inhibition) at 10uM” value is 8.96%.

Regarding `COc1cccc(C(=O)NCC2CCN(c3ccc(S(=O)(=O)N4CCOCC4)cc3)CC2)c1`, the “hERG current change (%, negative = inhibition) at 10uM” value was -22.9%.

Turning to `CCCCn1c(N)c(N(CC(C)C)C(=O)C2CC(=O)N(CCc3ccccc3)C2)c(=O)[nH]c1=O` (centres unmarked), the “hERG current change (%, negative = inhibition) at 10uM” value is recorded as 7.09%.

In the case of `Nc1c(C(=O)Nc2ccc3c(c2)OCCO3)nnn1Cc1cccc(F)c1`, the “hERG current change (%, negative = inhibition) at 10uM” value worked out at -4.88%.

Regarding `CC(C(=O)NCc1ccccc1)N1CCN(c2ccc(F)cc2)CC1` (centres unmarked), the “hERG current change (%, negative = inhibition) at 10uM” value turned out to be -18.9%.

In the case of `O=C(COc1ccc(S(=O)(=O)N2CCOCC2)cc1)NCC1CCCO1` (centres unmarked), the “hERG current change (%, negative = inhibition) at 10uM” value amounted to -15.1%.

Consider `CCOc1cccc2sc(N(CCN(C)C)C(=O)c3ccc4c(c3)OCCO4)nc12.Cl`, for which the “hERG current change (%, negative = inhibition) at 10uM” value is on record as -53.5%.

Take `COCCn1c(N)c(N(Cc2ccccc2)C(=O)c2ccc(-c3ccc(Cl)cc3)o2)c(=O)[nH]c1=O`: the “hERG current change (%, negative = inhibition) at 10uM” value is -45.5%.

In the case of `CC(C)C(CCNCc1ccccn1)c1ccc(Cl)cc1` (centres unmarked), the “hERG current change (%, negative = inhibition) at 10uM” value was -41.6%.

For the compound `O=C1C2ON(c3ccccc3)C(c3cccnc3)C2C(=O)N1c1ccc(Cl)c(Cl)c1` (centres unmarked), the “hERG current change (%, negative = inhibition) at 10uM” value is given as 10.5%.

`OCc1nc2ccccc2n1Cc1ccc(Cl)cc1`: the “hERG current change (%, negative = inhibition) at 10uM” value was 8.87%.

Take `COc1ccc(/C=N/NC(=O)CCN2CCN(c3ccccc3)CC2)c(OC)c1OC`: the “hERG current change (%, negative = inhibition) at 10uM” value is reported as -3.73%.

As to `CCn1cc(/C=C(/C#N)S(=O)(=O)c2ccccc2)cn1`, the “hERG current change (%, negative = inhibition) at 10uM” value was found to be -8.15%.

As for `O=C(CSc1nn(-c2ccc(F)cc2)c(=S)s1)NC(=O)NCc1ccco1`, the “hERG current change (%, negative = inhibition) at 10uM” value was determined as 2.66%.

Consider `O=C(Nc1ccc(CN2CCOCC2)cc1)c1ccc(Br)cc1`, for which the “hERG current change (%, negative = inhibition) at 10uM” value is 3.54%.

In the case of `COc1ccc(CCC(=O)Nc2cc(S(=O)(=O)N3CCOCC3)ccc2OC(C)C)cc1`, the “hERG current change (%, negative = inhibition) at 10uM” value was found to be -34.8%.

As to `CCOC(=O)c1c(NC(=S)Nc2ccccc2)sc2c1CC(C)(C)SC2`, the “hERG current change (%, negative = inhibition) at 10uM” value came to -3.74%.

With `Cc1n[nH]c(=O)c2c(NC(=O)CSc3nc4ccccc4c(=O)n3CCCO)oc(C)c12`, the “hERG current change (%, negative = inhibition) at 10uM” value was -21.2%.

As for `COc1ccc(NC(=O)c2ccccc2NC(=O)CSc2ccc(Cl)cc2)cc1`, the “hERG current change (%, negative = inhibition) at 10uM” value is 3.21%.

In the case of `CN(Cc1cccc(C(F)(F)F)c1)C(=O)C1CCC(=O)N(CC2CCCCC2)C1` (centres unmarked), the “hERG current change (%, negative = inhibition) at 10uM” value stood at -6.77%.

`Clc1ccccc1CSc1nnc(-c2cccnc2)n1Cc1ccco1`: the “hERG current change (%, negative = inhibition) at 10uM” value is -43.1%.

`Cc1cccc(C)c1NC(=O)CSc1ccc([N+](=O)[O-])cn1`: the “hERG current change (%, negative = inhibition) at 10uM” value was determined as -12.3%.

As to `Cn1c(SCC(=O)NCc2ccccc2)nc2c([nH]c3ccccc32)c1=O`, the “hERG current change (%, negative = inhibition) at 10uM” value was 8.94%.

Turning to `CCN1CCN(C(c2ccc(C(F)(F)F)cc2)c2ccc3cccnc3c2O)CC1` (centres unmarked), the “hERG current change (%, negative = inhibition) at 10uM” value came out at -25.3%.

Regarding `CC(SC#N)C(=O)C12CC3CC(CC(C3)C1)C2` (centres unmarked), the “hERG current change (%, negative = inhibition) at 10uM” value is given as -8.99%.

Turning to `C[C@H]1CN=C(N(C)C)N1CCc1ccc(F)cc1`, the “hERG current change (%, negative = inhibition) at 10uM” value was -12.4%.

For `COc1ccc(C(=O)C2CCCN(C3Cc4ccccc4C3)C2)cc1OC` (centres unmarked), the “hERG current change (%, negative = inhibition) at 10uM” value is given as -76.6%.

With `O=C(NCCS(=O)(=O)N1CCN(c2ccccc2F)CC1)c1ccc(Cl)cc1`, the “hERG current change (%, negative = inhibition) at 10uM” value was -55.5%.

For the compound `CCN(CC)CCOC(=O)c1ccc(N)cc1.Cl`, the “hERG current change (%, negative = inhibition) at 10uM” value is 2.06%.

`O=C(/C(C=Nc1cccc(C(F)(F)F)c1)=C(/O)c1ccco1)C(F)(F)F`: the “hERG current change (%, negative = inhibition) at 10uM” value is -29.8%.

With `Cc1ccc(C(=O)N2CCN(c3ccc(NC(=O)Cc4ccccc4)cc3)CC2)cc1`, the “hERG current change (%, negative = inhibition) at 10uM” value is recorded as -71.5%.

`O=C(Nc1ccc(Cl)c(S(=O)(=O)N2CCOCC2)c1)c1cn2ccccc2n1`: the “hERG current change (%, negative = inhibition) at 10uM” value worked out at 11.9%.

Consider `CCc1nn(C(C)C(=O)N2CC(C)CC(C)C2)c(=O)c2cc3occc3n12` (centres unmarked), for which the “hERG current change (%, negative = inhibition) at 10uM” value is on record as -7.58%.

`CC1CCN(CC(=O)n2c3c(c4ccccc42)CCCC3)CC1.Cl`: the “hERG current change (%, negative = inhibition) at 10uM” value is given as 0.546%.

Regarding `CSc1cccc(NC(=S)N2CCC(c3ccccc3)C2)c1` (centres unmarked), the “hERG current change (%, negative = inhibition) at 10uM” value is reported as 7.54%.

Turning to `CC1CN(CC(=O)NCc2ccc(F)cc2)CC(C)O1` (centres unmarked), the “hERG current change (%, negative = inhibition) at 10uM” value came out at 7.79%.

Consider `Cn1c(CN2CCCC2)nc2cc(NC(=O)c3ccc(Cl)cc3)ccc21`, for which the “hERG current change (%, negative = inhibition) at 10uM” value was -82%.

Consider `CCOC(=O)N1CCC(N2CCCC(C(=O)c3cc(C)c(OC)c(C)c3)C2)CC1` (centres unmarked), for which the “hERG current change (%, negative = inhibition) at 10uM” value is given as -57.3%.

As to `Cc1ccc(SCc2nc3ccccc3n2CC(=O)Nc2ccc(Cl)cc2)cc1`, the “hERG current change (%, negative = inhibition) at 10uM” value is given as -8.31%.
